Compounds without any hit were thinned out: in the full panel of roughly 83,000, 20% have a hit.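 Single-concentration screen, 48 h exposure, 96-well plates. Endpoint: percent growth. Below 10 = active.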 Active and inactive are the calls of the source.
Columns and labels:
Experiment in all cases: NCI-60 one-dose screen, 48 h (100 = growth as untreated, 0 = no growth, -100 = all killed)
Details in all cases: 10 µM unless noted
HCT-15 colon = system: HCT-15 colon
HT29 colon = system: HT29 colon
SNB-75 CNS = system: SNB-75 CNS
SNB-19 CNS = system: SNB-19 CNS
U251 CNS = system: U251 CNS
PC-3 prostate = system: PC-3 prostate
UACC-62 melanoma = system: UACC-62 melanoma
LOX IMVI melanoma = system: LOX IMVI melanoma
SK-MEL-28 melanoma = system: SK-MEL-28 melanoma
SK-MEL-2 melanoma = system: SK-MEL-2 melanoma
EKVX NSCLC = system: EKVX NSCLC
SN12C renal = system: SN12C renal
UO-31 renal = system: UO-31 renal
TK-10 renal = system: TK-10 renal
ACHN renal = system: ACHN renal
A498 renal = system: A498 renal
CCRF-CEM leukemia = system: CCRF-CEM leukemia
MOLT-4 leukemia = system: MOLT-4 leukemia
CAKI-1 renal = system: CAKI-1 renal
SK-MEL-5 melanoma = system: SK-MEL-5 melanoma

Measured: growth

COc1ccc(-c2ncc(-c3ccccc3)[nH]2)cc1OC
active: MOLT-4 leukemia -81.9%
inactive: HCT-15 colon 104% | HT29 colon 113% | SNB-75 CNS 108% | SNB-19 CNS 104% | U251 CNS 113% | PC-3 prostate 112% | UACC-62 melanoma 95.3% | LOX IMVI melanoma 116% | SK-MEL-28 melanoma 105% | SK-MEL-2 melanoma 118% | EKVX NSCLC 106% | SN12C renal 100% | UO-31 renal 109% | TK-10 renal 256% | ACHN renal 111% | A498 renal 89.2% | CCRF-CEM leukemia 18%

O=C(O)c1cn(C2CC2)c2cc(N3CCN(C(=O)C[n+]4cccc5ccccc54)CC3)c(F)cc2c1=O
inactive: HCT-15 colon 55% | HT29 colon 78.7% | SNB-75 CNS 75.1% | SNB-19 CNS 83.8% | U251 CNS 64.4% | PC-3 prostate 77.1% | UACC-62 melanoma 42.7% | LOX IMVI melanoma 20.7% | SK-MEL-28 melanoma 56.8% | SK-MEL-2 melanoma 72.5% | EKVX NSCLC 102% | SN12C renal 33.1% | UO-31 renal 67.1% | TK-10 renal 100% | ACHN renal 61% | CAKI-1 renal 81.3% | A498 renal 99.4%
active: CCRF-CEM leukemia -37.5% | MOLT-4 leukemia 5.51%

Clc1cc(Cl)cc(N2N=C(c3cccc(Nc4ccncc4)c3)CC2c2ccc3c(c2)OCO3)c1 (stereo not drawn)
active: HCT-15 colon -66.7% | HT29 colon 0.164% | U251 CNS -43.6% | LOX IMVI melanoma -84.3% | SK-MEL-28 melanoma -82.4% | ACHN renal -27.5% | CCRF-CEM leukemia -1.31% | MOLT-4 leukemia -0.295%
inactive: SNB-75 CNS 67.5% | SNB-19 CNS 81.9% | PC-3 prostate 28.7% | UACC-62 melanoma 97.6% | SK-MEL-2 melanoma 81.7% | EKVX NSCLC 78.8% | SN12C renal 64.6% | UO-31 renal 39.5% | TK-10 renal 65.7% | CAKI-1 renal 16.4% | A498 renal 96.6%

CC(C)(C)OC(=O)N1CCN(c2ccc(N)cc2)C(=O)C1
inactive: HCT-15 colon 100% | HT29 colon 117% | SNB-75 CNS 87% | SNB-19 CNS 99.9% | U251 CNS 107% | PC-3 prostate 109% | SK-MEL-5 melanoma 99.2% | UACC-62 melanoma 98.1% | LOX IMVI melanoma 99.1% | SK-MEL-28 melanoma 104% | EKVX NSCLC 98.6% | SN12C renal 96.2% | UO-31 renal 87.4% | TK-10 renal 126% | ACHN renal 103% | CAKI-1 renal 98.3% | MOLT-4 leukemia 101%

COc1ccc(C(=O)c2cc3c(N)c(C(=O)Nc4ccc(Cl)cc4)sc3nc2C)cc1
inactive: HCT-15 colon 55.9% | HT29 colon 54.2% | SNB-19 CNS 67% | U251 CNS 61.7% | PC-3 prostate 78.7% | UACC-62 melanoma 78.6% | LOX IMVI melanoma 82.6% | SK-MEL-28 melanoma 82.6% | SK-MEL-2 melanoma 68.5% | EKVX NSCLC 86.1% | SN12C renal 89.9% | UO-31 renal 79% | TK-10 renal 82% | ACHN renal 74.7% | CAKI-1 renal 66.3% | A498 renal 59.9% | CCRF-CEM leukemia 73.9% | MOLT-4 leukemia 82.6%
active: SNB-75 CNS 4.28%

NC(=S)N/N=C/c1ccc(OC(=O)COc2cc(Cl)c(Cl)cc2Cl)cn1
inactive: HCT-15 colon 81% | HT29 colon 70.7% | SNB-75 CNS 98.8% | SNB-19 CNS 91.6% | U251 CNS 54% | PC-3 prostate 59.8% | SK-MEL-5 melanoma 21.8% | UACC-62 melanoma 39.7% | LOX IMVI melanoma 25.1% | SK-MEL-28 melanoma 89% | EKVX NSCLC 106% | SN12C renal 43.9% | UO-31 renal 22.1% | TK-10 renal 92.5% | ACHN renal 18.4% | CAKI-1 renal 36.4% | MOLT-4 leukemia 31.3%

COc1cc2nc(-c3ccc(C(F)(F)F)cc3)cc(OCCCN3CCCCC3)c2cc1OC
active: HCT-15 colon 9.99% | SNB-75 CNS -10.6% | UACC-62 melanoma -34.7% | LOX IMVI melanoma -28.5% | CAKI-1 renal 0.476%
inactive: HT29 colon 15.8% | SNB-19 CNS 62.5% | U251 CNS 49.6% | PC-3 prostate 43.2% | SK-MEL-28 melanoma 51.4% | SK-MEL-2 melanoma 61.4% | EKVX NSCLC 69.4% | SN12C renal 45.7% | UO-31 renal 30.5% | TK-10 renal 105% | ACHN renal 38.2% | MOLT-4 leukemia 35.8%

N#CC1=C(N)Oc2c(ccc3ccccc23)C1c1ccc([N+](=O)[O-])cc1 (stereo not drawn)
inactive: HCT-15 colon 41.5% | HT29 colon 90.3% | SNB-75 CNS 44.8% | SNB-19 CNS 87.8% | U251 CNS 89.8% | UACC-62 melanoma 65.6% | LOX IMVI melanoma 59.1% | SK-MEL-28 melanoma 89.3% | SK-MEL-2 melanoma 86% | EKVX NSCLC 76.9% | SN12C renal 90.4% | UO-31 renal 54.7% | TK-10 renal 145% | ACHN renal 90.3% | CAKI-1 renal 41.6% | CCRF-CEM leukemia 66.9% | MOLT-4 leukemia 58.6%

CC[C@@]12C=CCN3CC[C@]4(c5cc(NC(=O)COc6cc(OCC(=O)Nc7cc8c(cc7OC)N(C)[C@H]7[C@@](O)(C(=O)OC)[C@H](OC(C)=O)[C@]9(CC)C=CCN%10CC[C@]87[C@@H]%109)cc7oc(-c8ccccc8)cc(=O)c67)c(OC)cc5N(C)[C@@H]4[C@](O)(C(=O)OC)[C@H]1OC(C)=O)[C@H]32
inactive: HCT-15 colon 34.7% | SNB-75 CNS 82.5% | SNB-19 CNS 58.5% | SK-MEL-5 melanoma 103% | UACC-62 melanoma 93.8% | SK-MEL-28 melanoma 112% | SK-MEL-2 melanoma 85.1% | EKVX NSCLC 56.8% | SN12C renal 49.4% | UO-31 renal 75.9% | TK-10 renal 42.8% | ACHN renal 85.4% | A498 renal 58.6% | CCRF-CEM leukemia 13.6% | MOLT-4 leukemia 13.1%
active: HT29 colon 1.38% | U251 CNS -3.12% | LOX IMVI melanoma 7.97%

CCCCCN1C=C/C(=C\C(=O)N(C)c2ccc(Br)cc2)c2ccccc21
inactive: HCT-15 colon 102% | HT29 colon 91.6% | SNB-75 CNS 91.6% | SNB-19 CNS 99.6% | U251 CNS 92.4% | SK-MEL-5 melanoma 97.9% | UACC-62 melanoma 93.7% | LOX IMVI melanoma 87.6% | SK-MEL-28 melanoma 105% | EKVX NSCLC 84.8% | SN12C renal 97.6% | UO-31 renal 77.6% | TK-10 renal 102% | ACHN renal 113% | CAKI-1 renal 86.7% | CCRF-CEM leukemia 97.9% | MOLT-4 leukemia 85%

CCC(C)N(CCNc1cc(OC)cc2cccnc12)CCC(C)C (stereo not drawn)
inactive: HCT-15 colon 76.6% | HT29 colon 55.6% | SNB-75 CNS 100% | SNB-19 CNS 96.2% | U251 CNS 84% | UACC-62 melanoma 94.2% | LOX IMVI melanoma 86% | SK-MEL-28 melanoma 99.7% | SK-MEL-2 melanoma 90% | EKVX NSCLC 92.2% | SN12C renal 93.5% | UO-31 renal 77.8% | TK-10 renal 96.7% | ACHN renal 75.2% | A498 renal 72.9% | CCRF-CEM leukemia 109% | MOLT-4 leukemia 83.9%

Cc1cc(C(=O)Nc2ncnc3nc[nH]c23)no1
inactive: HCT-15 colon 102% | HT29 colon 103% | SNB-75 CNS 79.5% | SNB-19 CNS 96.6% | U251 CNS 105% | SK-MEL-5 melanoma 101% | UACC-62 melanoma 97% | LOX IMVI melanoma 99.4% | SK-MEL-28 melanoma 106% | SK-MEL-2 melanoma 131% | EKVX NSCLC 103% | SN12C renal 93.8% | UO-31 renal 80.5% | TK-10 renal 118% | ACHN renal 99.8% | A498 renal 110% | CCRF-CEM leukemia 86.4% | MOLT-4 leukemia 91.7%

CCC(=O)c1ccc(O)c(OC)c1
inactive: HCT-15 colon 111% | HT29 colon 103% | SNB-75 CNS 100% | SNB-19 CNS 95.9% | U251 CNS 93.9% | SK-MEL-5 melanoma 98.6% | UACC-62 melanoma 95.5% | LOX IMVI melanoma 102% | SK-MEL-28 melanoma 97.8% | SK-MEL-2 melanoma 103% | EKVX NSCLC 114% | SN12C renal 94.9% | UO-31 renal 101% | TK-10 renal 99.2% | ACHN renal 103% | CAKI-1 renal 100% | CCRF-CEM leukemia 91% | MOLT-4 leukemia 101%

N#Cc1c(Nc2ccccc2)nn2cc(-c3nc4ccccc4s3)c(N)nc12
inactive: HCT-15 colon 71% | HT29 colon 81.8% | SNB-75 CNS 55.9% | SNB-19 CNS 76.5% | U251 CNS 84.2% | SK-MEL-5 melanoma 67.6% | UACC-62 melanoma 66.8% | LOX IMVI melanoma 67.9% | SK-MEL-28 melanoma 68.7% | SK-MEL-2 melanoma 97.5% | EKVX NSCLC 71.9% | SN12C renal 89.6% | UO-31 renal 83.4% | TK-10 renal 107% | ACHN renal 59% | CCRF-CEM leukemia 79.2% | MOLT-4 leukemia 93.7%

N/C(=N\N=C\c1cc2ccccc2s1)N/N=C/c1cc2ccccc2s1
inactive: HCT-15 colon 105% | HT29 colon 108% | SNB-75 CNS 95.5% | SNB-19 CNS 97% | U251 CNS 113% | SK-MEL-5 melanoma 98% | UACC-62 melanoma 95.3% | LOX IMVI melanoma 100% | SK-MEL-28 melanoma 106% | SK-MEL-2 melanoma 109% | SN12C renal 96.9% | UO-31 renal 87.7% | TK-10 renal 115% | ACHN renal 107% | CAKI-1 renal 95.3% | A498 renal 96.5% | CCRF-CEM leukemia 99.2% | MOLT-4 leukemia 101%

CN1CCN(c2cc(F)c(NC3=C(Cl)C(=O)c4ncccc4C3=O)c(F)c2)CC1
active: HCT-15 colon -8.53% | U251 CNS -9.88% | SK-MEL-5 melanoma -91.7% | UACC-62 melanoma -45.6% | LOX IMVI melanoma -70.3% | SK-MEL-28 melanoma -55.1% | SK-MEL-2 melanoma -49.6% | EKVX NSCLC -82.7% | SN12C renal -97.5% | UO-31 renal -100% | TK-10 renal 8.46% | ACHN renal -93.1% | CAKI-1 renal -85.6% | CCRF-CEM leukemia -18.2% | MOLT-4 leukemia -22.7%
inactive: HT29 colon 11.2% | SNB-75 CNS 38% | SNB-19 CNS 96.3% | A498 renal 80.1%

COc1cccc(CNCCN2C(=O)c3ccc4c5c(ccc(c35)C2=O)C(=O)N(CCNCc2cccc(OC)c2)C4=O)c1
active: HCT-15 colon 9.24% | HT29 colon 2.39% | CCRF-CEM leukemia -0.889%
inactive: SNB-75 CNS 120% | SNB-19 CNS 84.2% | U251 CNS 76.9% | SK-MEL-5 melanoma 58.8% | UACC-62 melanoma 96.8% | LOX IMVI melanoma 59.4% | SK-MEL-28 melanoma 120% | SK-MEL-2 melanoma 90.4% | EKVX NSCLC 121% | SN12C renal 85.7% | UO-31 renal 60.5% | TK-10 renal 99.6% | ACHN renal 76.4% | CAKI-1 renal 95.5% | MOLT-4 leukemia 90.4%

Reference: PubChem BioAssay (NCI)
